Test results reported in PubChem BioAssay.
Activity calls are given as the source filed them. Unless noted, the rule behind the calls is not given here.

Tests used:
[1] = circadian clock period modulators, cell-based, LOPAC library, luminescence reporter (AID 2774); details: circadian reporter cells, at 7 µM, actives lie on both sides;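 note: values are relative to mean of DMSO wells on each plate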
[2] = system: Hepatitis C virus NS3 helicase; test: HCV NS3 helicase inhibitors, primary screen, biochemical, fluorescence polarization, LOPAC1280 library (AID 687035; in the data active = inhibition above about 37%); details: Purified HCV NS3 helicase, Cy5-dT15 ssDNA binding fluorescence polarization; stronger effect = higher value; concentration not given here
[3] = target: 6-phosphogluconate dehydrogenase, decarboxylating (Homo sapiens) (UniProt P52209); test: 6PGD enzyme inhibitors, primary screen, biochemical, human, recombinant enzyme, NADPH absorbance (AID 1159550;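 active = at least 20% inhibition of 6-phosphogluconate dehydrogenase activity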); details: recombinant 6PGD, NADPH absorbance 341 nm; at 10 µM; stronger effect = higher value
[4] = differential killing of epithelial or mesenchymal cells, primary screen, imaging, PC-3E GFP, TEM4-18 mCherry, co-culture (AID 1345086;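 active = compounds killing one labelled cell type while sparing the other, by normalised counts and ratio limits, not self-fluorescent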;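 for all read-outs here: cells exposed to compound for 72 h before imaging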;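 for red/green cell ratio (normalised): normalised mesenchymal count divided by normalised epithelial count so high means epithelial killing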); details: imaging cell counts, at 1 µM; for red/green cell ratio (normalised): actives lie on both sides
[5] = system: Aerobactin synthetase IucA (Klebsiella pneumoniae hvKP1); test: Biochemical IucA enzyme inhibition primary screen of the Spectrum library (AID 1346200); details: malachite green pyrophosphate, A620, at 8 µM, stronger effect = lower value;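 note: 100% = wells without compound and 0% = wells lacking enzyme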
[6] = sensitizers of A549 cells to miR-34 induction, primary screen, imaging, A549 dox-inducible miR-34, nuclei and caspase counts (AID 1347080;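 active = compounds whose cell count with miR-34 switched on is under 0.7 times the count with it off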); details: A549 miR-34 inducible, Hoechst nuclei count, 48 h
[7] = viability rescue of complex I mutant cybrids, primary screen, cell-based, galactose medium, ATP luminescence (AID 1645843;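 active = z-score of at least 1.8 in each of two replicates, scored against plate mean and spread of sample wells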;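 note: positive z means more ATP and so rescue of galactose-driven cybrid death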); details: complex I mutant cybrid cells, 72 h, stronger effect = higher value
[8] = target: Mitogen-activated protein kinase 7 (Homo sapiens) (UniProt Q13164); test: ERK5 transactivation activators in reporter cells, primary screen, cell-based, HTS (AID 1508626;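 active = luciferase signal above three times the same-plate solvent-only control wells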;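 note: luciferase driven by Gal4-ERK5 fusion binding five Gal4 sites before minimal TATA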); details: HeLa Gal4-ERK5 transactivation, 18 h, at 5 µM, stronger effect = higher value
[9] = measured here: epithelial PC-3E GFP cell survival
[10] = measured here: mesenchymal TEM4-18 mCherry cell survival
[11] = counts scaled to control wells, 1 = unselective

Chain of Mitogen-activated protein kinase 7 (Homo sapiens) (Q13164 whole entry, looked up, the tested form may be a part): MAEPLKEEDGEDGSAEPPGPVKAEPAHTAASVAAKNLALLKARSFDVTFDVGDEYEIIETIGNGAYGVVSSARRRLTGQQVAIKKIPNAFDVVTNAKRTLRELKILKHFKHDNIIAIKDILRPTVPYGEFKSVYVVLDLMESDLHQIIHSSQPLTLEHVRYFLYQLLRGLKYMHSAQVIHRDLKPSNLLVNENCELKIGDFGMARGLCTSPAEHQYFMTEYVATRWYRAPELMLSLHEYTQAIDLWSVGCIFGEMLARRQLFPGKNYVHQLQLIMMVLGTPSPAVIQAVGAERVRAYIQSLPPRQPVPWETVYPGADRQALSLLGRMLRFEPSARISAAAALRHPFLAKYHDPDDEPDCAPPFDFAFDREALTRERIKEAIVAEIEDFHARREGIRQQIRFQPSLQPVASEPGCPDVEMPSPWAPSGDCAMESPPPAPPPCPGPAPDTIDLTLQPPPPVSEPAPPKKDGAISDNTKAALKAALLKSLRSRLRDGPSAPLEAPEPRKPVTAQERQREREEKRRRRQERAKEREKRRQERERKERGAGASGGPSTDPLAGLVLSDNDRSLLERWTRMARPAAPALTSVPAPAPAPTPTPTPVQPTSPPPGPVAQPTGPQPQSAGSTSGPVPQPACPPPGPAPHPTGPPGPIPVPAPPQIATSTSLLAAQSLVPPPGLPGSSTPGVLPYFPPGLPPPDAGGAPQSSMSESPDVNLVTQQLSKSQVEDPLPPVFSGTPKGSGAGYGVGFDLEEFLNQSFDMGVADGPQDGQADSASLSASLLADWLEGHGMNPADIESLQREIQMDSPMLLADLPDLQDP
Chain of 6-phosphogluconate dehydrogenase, decarboxylating (Homo sapiens) (P52209 whole entry, looked up): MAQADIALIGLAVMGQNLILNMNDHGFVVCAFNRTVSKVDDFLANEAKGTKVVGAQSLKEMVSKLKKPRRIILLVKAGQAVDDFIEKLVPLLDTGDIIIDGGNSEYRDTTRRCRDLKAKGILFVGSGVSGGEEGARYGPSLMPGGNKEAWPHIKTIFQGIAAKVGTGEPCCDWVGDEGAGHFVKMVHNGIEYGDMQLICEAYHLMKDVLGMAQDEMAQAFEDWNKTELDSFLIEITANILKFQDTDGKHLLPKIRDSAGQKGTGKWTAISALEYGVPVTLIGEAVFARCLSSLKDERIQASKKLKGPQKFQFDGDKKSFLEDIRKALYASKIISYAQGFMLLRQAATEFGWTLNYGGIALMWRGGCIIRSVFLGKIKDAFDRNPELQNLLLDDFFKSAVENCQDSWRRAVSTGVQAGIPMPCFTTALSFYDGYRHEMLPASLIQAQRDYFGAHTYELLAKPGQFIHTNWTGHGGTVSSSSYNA

CN1C2CCC1CC(OC(c1ccccc1)c1ccccc1N)C2 (stereo unspecified)
period change [1]: 0.055 h (inactive)
inhibition [2]: -3% (inactive)
inhibition [3]: 2.13% (inactive)
red/green cell ratio (normalised) [4]: 0.76 (inactive)
normalised cell number [4, 9]: 1.34
normalised cell number [4, 10]: 1.01
activity remaining [5]: 118% (inactive)
fold change ([6]; stronger effect = lower value): 1 (inactive)
fold change ([6]; measured here: relative caspase fold change +Dox/-Dox): 2.1
cell count ([6]; measured here: total cells with miR-34 induction, stronger effect = lower value): 9770
cell count ([6]; measured here: total cells without miR-34 induction): 9760
z-score [7]: -0.4 (inactive)

O=C1C(Cl)=C(Cl)C(=O)C(Cl)=C1Cl
inhibition [3]: 3.96% (inactive)
red/green cell ratio (normalised) [4]: 1.04 (inactive)
normalised cell number [4, 9]: 1
normalised cell number [4, 10]: 1.04
activity remaining [5]: 100% (inactive)

CC(=O)C1CCC2C3CCC4C[C@H](O)CCC4(C)C3C[C@H](O)C12C (stereo partly specified)
inhibition [3]: -3.34% (inactive)
red/green cell ratio (normalised) [4]: 1.12 (inactive)
normalised cell number [4, 9]: 0.99
normalised cell number [4, 10]: 1.11
activity remaining [5]: 112% (inactive)
luciferase signal [8]: 32 AU (inactive)

CC(C)c1ccc2c(c1O)CC[C@H]1C3=C(CC[C@]21C)C(=O)OC3
inhibition [3]: -50.6% (inactive)
red/green cell ratio (normalised) [4]: 0.95 (inactive)
normalised cell number [4, 9]: 1.07
normalised cell number [4, 10]: 1.02
activity remaining [5]: 90.4% (inactive)
luciferase signal [8]: 64 AU (inactive)

COc1c2c(cc3c1OCO3)CC[N+](C)=C2
inhibition [3]: 8.25% (inactive)
red/green cell ratio (normalised) [4, 11]: 1.03 (inactive)
normalised cell number [4, 9]: 0.97
normalised cell number [4, 10]: 1
activity remaining [5]: 99.6% (inactive)
luciferase signal [8]: 20 AU (inactive)

COC(=O)[C@]1(C)CC[C@]2(C)CC[C@]3(C)C4=CC=C5C(=CC(=O)C(O)=C5C)[C@]4(C)CC[C@@]3(C)[C@@H]2C1
inhibition [3]: 9.49% (inactive)
red/green cell ratio (normalised) [4]: 0.14 (inactive)
normalised cell number [4, 9]: 0.01
normalised cell number [4, 10]: 0
activity remaining [5]: 87.2% (inactive)
luciferase signal [8]: 152 AU (inactive)

CC1=CCCC2C1(C)CCC(C)C2(C)CC/C(C)=C/C[n+]1cn(C)c2c(N)ncnc21 (stereo unspecified)
inhibition [3]: 12% (inactive)
red/green cell ratio (normalised) [4]: 0.92 (inactive)
normalised cell number [4, 9]: 0.97
normalised cell number [4, 10]: 0.89
activity remaining [5]: 115% (inactive)
luciferase signal [8]: 64 AU (inactive)

CC(C)=CCCC1(C)C=Cc2c(O)c3c(c(CC=C(C)C)c2O1)OC12C(CC4CC1C(C)(C)OC2(C/C=C(/C)C(=O)O)C4O)C3=O (stereo unspecified)
inhibition [3]: -6.13% (inactive)
red/green cell ratio (normalised) [4]: 1.11 (inactive)
normalised cell number [4, 9]: 0.96
normalised cell number [4, 10]: 1.07
activity remaining [5]: 119% (inactive)
luciferase signal [8]: 96 AU (inactive)

COc1cc2c(cc1OC)[C@@H]1C(=O)c3ccc(OC)c(CC=C(C)C)c3O[C@@H]1CO2
inhibition [3]: 18.8% (inactive)
red/green cell ratio (normalised) [4]: 0.91 (inactive)
normalised cell number [4, 9]: 0.87
normalised cell number [4, 10]: 0.8
activity remaining [5]: 109% (inactive)
luciferase signal [8]: 68 AU (inactive)

COc1cc2c(cc1OC)[C@@H]1C(=O)c3ccc4oc(C(C)C)cc4c3O[C@@H]1CO2
inhibition [3]: 4.17% (inactive)
red/green cell ratio (normalised) [4]: 0.79 (inactive)
normalised cell number [4, 9]: 1.25
normalised cell number [4, 10]: 0.98
activity remaining [5]: 104% (inactive)
luciferase signal [8]: 76 AU (inactive)

CCOC(=O)C1C(C=C(C)C)C1(C)C (stereo unspecified)
inhibition [3]: -0.74% (inactive)
red/green cell ratio (normalised) [4]: 0.99 (inactive)
normalised cell number [4, 9]: 1.19
normalised cell number [4, 10]: 1.18
activity remaining [5]: 107% (inactive)
luciferase signal [8]: 60 AU (inactive)

CC(C)=CCCC1(C)C=Cc2c(O)c3c(c(CC=C(C)C)c2O1)OC12C(=CC4CC1C(C)(C)OC2(C/C=C(/C)C(=O)O)C4O)C3=O (stereo unspecified)
inhibition [3]: 3.01% (inactive)
red/green cell ratio (normalised) [4]: 0.97 (inactive)
normalised cell number [4, 9]: 0.89
normalised cell number [4, 10]: 0.87
activity remaining [5]: 106% (inactive)
luciferase signal [8]: 88 AU (inactive)

COc1cc2c(cc1O)CCNC2C (stereo unspecified)
inhibition [3]: -21.7% (inactive)
red/green cell ratio (normalised) [4]: 0.92 (inactive)
normalised cell number [4, 9]: 1
normalised cell number [4, 10]: 0.92
activity remaining [5]: 107% (inactive)
luciferase signal [8]: 120 AU (inactive)

COc1cc(OC)c2c(c1)O[C@H](c1ccc(OC)c(OC)c1)[C@@H](O)C2
inhibition [3]: 14.9% (inactive)
red/green cell ratio (normalised) [4]: 0.81 (inactive)
normalised cell number [4, 9]: 0.96
normalised cell number [4, 10]: 0.78
activity remaining [5]: 111% (inactive)
luciferase signal [8]: 32 AU (inactive)

C/C=C/c1ccc2c(c1)OCO2
inhibition [3]: -4.44% (inactive)
red/green cell ratio (normalised) [4]: 0.96 (inactive)
normalised cell number [4, 9]: 1.11
normalised cell number [4, 10]: 1.06
activity remaining [5]: 80.6% (inactive)
luciferase signal [8]: 296 AU (active)

COc1ccc(C(=O)O)cc1OC
inhibition [3]: 7.84% (inactive)
red/green cell ratio (normalised) [4]: 0.77 (inactive)
normalised cell number [4, 9]: 1.22
normalised cell number [4, 10]: 0.94
activity remaining [5]: 78.5% (inactive)
luciferase signal [8]: 40 AU (inactive)

CC1(C)C(=O)[C@@H]2O[C@@H]2[C@@]2(C)C1C[C@@H](O)[C@]1(C)C2CC[C@@]2(C)[C@H](c3ccoc3)OC(=O)C3OC321 (stereo partly specified)
inhibition [3]: 4.53% (inactive)
red/green cell ratio (normalised) [4]: 1.01 (inactive)
normalised cell number [4, 9]: 1.01
normalised cell number [4, 10]: 1.01
activity remaining [5]: 96.1% (inactive)
luciferase signal [8]: 24 AU (inactive)

O=C1NC(=O)C(=O)C(=O)N1
inhibition [3]: -13.9% (inactive)
red/green cell ratio (normalised) [4]: 0.89 (inactive)
normalised cell number [4, 9]: 1.09
normalised cell number [4, 10]: 0.98
activity remaining [5]: 123% (inactive)
luciferase signal [8]: 44 AU (inactive)

O=C1c2ccccc2-c2cccc3cccc1c23
inhibition [3]: -2.36% (inactive)
red/green cell ratio (normalised) [4, 11]: 0.82 (inactive)
normalised cell number [4, 9]: 1.23
normalised cell number [4, 10]: 1.01
activity remaining [5]: 106% (inactive)
luciferase signal [8]: 64 AU (inactive)

NC(=O)c1ccc(N)nc1
inhibition [3]: 1.26% (inactive)
red/green cell ratio (normalised) [4]: 0.93 (inactive)
normalised cell number [4, 9]: 1.22
normalised cell number [4, 10]: 1.14
activity remaining [5]: 120% (inactive)
luciferase signal [8]: 24 AU (inactive)

Cc1[nH]c2ccccc2c1CN(C)C
inhibition [3]: -5.39% (inactive)
red/green cell ratio (normalised) [4]: 0.92 (inactive)
normalised cell number [4, 9]: 0.99
normalised cell number [4, 10]: 0.91
activity remaining [5]: 101% (inactive)
luciferase signal [8]: 44 AU (inactive)

CC(=O)Oc1c2c(c(CC=C(C)C)c3c1C(=O)C1=C[C@@H]4CC5C(C)(C)OC(C/C=C(\C)C(=O)O)(C4=O)[C@@]15O3)OC(C)(CCC=C(C)C)C=C2 (stereo partly specified)
inhibition [3]: 23.4% (active)
red/green cell ratio (normalised) [4, 11]: 0.83 (inactive)
normalised cell number [4, 9]: 1.18
normalised cell number [4, 10]: 0.98
activity remaining [5]: 120% (inactive)
luciferase signal [8]: 140 AU (inactive)

COc1ccc(/C=C/c2cc(O)cc(O)c2)cc1
inhibition [3]: 16.8% (inactive)
red/green cell ratio (normalised) [4]: 1.08 (inactive)
normalised cell number [4, 9]: 0.95
normalised cell number [4, 10]: 1.03
activity remaining [5]: 103% (inactive)
luciferase signal [8]: 176 AU (inactive)

CC(=O)OC1CCC23C(=O)OC45CCC(C6=CC(=O)OC6)C4(C)CCC2C5CCC3(O)C1 (stereo unspecified)
inhibition [3]: -5.39% (inactive)
red/green cell ratio (normalised) [4]: 0.32 (inactive)
normalised cell number [4, 9]: 0.2
normalised cell number [4, 10]: 0.07
activity remaining [5]: 124% (inactive)
luciferase signal [8]: 16 AU (inactive)

COc1cc2ccc(=O)oc2c2ccoc12
inhibition [3]: 13.8% (inactive)
red/green cell ratio (normalised) [4]: 1.01 (inactive)
normalised cell number [4, 9]: 0.96
normalised cell number [4, 10]: 0.97
activity remaining [5]: 119% (inactive)
luciferase signal [8]: 64 AU (inactive)

N#Cc1c(Cl)c(Cl)c(Cl)c(C#N)c1Cl
inhibition [3]: -66.6% (inactive)
red/green cell ratio (normalised) [4]: 0.93 (inactive)
normalised cell number [4, 9]: 0.04
normalised cell number [4, 10]: 0.04
activity remaining [5]: 108% (inactive)
luciferase signal [8]: 604 AU (active)
